Screens as filed in PubChem.
PAX8 inh HTS = lowers PAX8-driven luciferase in RMG-I cells; RMG-I TPO-luciferase reporter, SteadyGlo, 24 h; inhibition, % at 12.6 µM; 1.2% of 360,000 active;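 active means mean replicate inhibition at least 60% with every replicate also reaching 60%; inconclusive means only one of the two criteria is met; inactive means mean below 60% and not all replicates reaching 60%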;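 further: luciferase light reporting Pax8 driven TPO promoter activity; plate controls were median of neutral control wells for no effect and mitoxantrone controls for full effect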
LGR2 antag = blocks bursicon-induced cAMP signaling via Drosophila LGR2; 0.35% of 380,000 active; HEK293 LGR2, CRE-luciferase, bursicon-stimulated, 4 h; AID 720647; inhibition, % at 9.99 µM;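 active means drop in luminescence signal, shown as inhibition above about 50% in the replicate tests, limit read from the data, passing the limit was not always enough; inconclusive means probably only some replicates passing the limit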;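 further: agonist challenge used bursicon conditioned medium at about half maximal strength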
KKLEB tox = reduces viability of KKLEB cystic fibrosis airway cells; KKLEB CF airway cells viability, ATPlite luminescence, overnight; stronger effect = lower value; cells stimulated with P. aeruginosa culture filtrate; activity change (cytotoxicity), % at 5 µM; 0.36% of 360,000 active; AID 602141;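 active means corrected activity change at or below -50% at 5 µM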
Shn3 3UTR inh = reduces Shn3 3'UTR luciferase signal in osteoblasts. AID 588674. 0.52% of 360,000 active. Clone20 osteoblast Shn3 3'UTR firefly luciferase, 24 h. inhibition, % at 12.5 µM;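 active means mean inhibition of at least 75% with every replicate also reaching 75%; inconclusive means mean inhibition at least 75% but some replicate below; inactive means mean inhibition below 75%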;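 further: 0% = median of neutral control wells and 100% = pilot-screen positive control compound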
CF NFkB inh = inhibitors of cystic fibrosis induced NF-kB; KKLEB NF-kB-GFP reporter, PAF-induced, GFP fluorescence overnight; 0.86% of 360,000 active; AID 588850; inhibition, % at 5 µM;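 active means at least 50% inhibition at 5 µM, scaled per plate between neutral and stimulator controls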;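 further: PAF is a Pseudomonas aeruginosa culture filtrate used as stimulus; plate controls were PAF-stimulated DMSO wells for no effect and unstimulated DMSO wells for full effect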
EWS-Fli inh = EWS/Fli transcriptional activity inhibition. A673 NR0B1-luciferase reporter, viability-normalised. inhibition, % at 12.6 µM. 0.67% of 350,000 active. AID 651661;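 active means mean inhibition of at least 50% after viability correction, with every replicate also passing that limit; inconclusive means mean reaches 50% but only one of two replicates passes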;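 further: firefly luciferase signal divided by Alamar Blue viability fluorescence both relative to DMSO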
DNA binder FP = DNA binding small molecules; 2% of 640 active; salmon sperm DNA acridine orange fluorescence polarization; shares compounds with EWS-Fli inh; AC35, µM (highest dose often 68 µM), inactives show at the highest dose activity change, negative = DNA binding;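 active means fitted curve reaches a 35% signal fall AC35 below twice the sample's top valid tested dose, actives reach about 48 µM in these data; inactive means the rest, including activity in the rising direction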;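 further: lower polarization ratio signals compound binding to DNA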
* marks the source's active call; other numbers are inactive results; ? = inconclusive; . = no result shown. Hits are enriched below; roughly 2% of the tested compounds scored in any of these assays.

SMILES | PAX8 inh HTS | LGR2 antag | KKLEB tox | Shn3 3UTR inh | CF NFkB inh | EWS-Fli inh | DNA binder FP
O=C(COc1ccccc1-c1ccccc1)N/N=C/c1ccncc1 | 3.1 | 9.7 | 5.5 | 5.7 | -0.1 | 2.6 | .
O=C(Nc1cc(F)ccc1F)N1CCCCN2[C@@H](CO)[C@@H](c3ccc(-c4ccncc4)cc3)[C@@H]2C1 | -22.6 | -3.8 | . | . | . | 0.9 | .
COc1cc(C(c2c(C)[nH][nH]c2=O)c2c(C)[nH][nH]c2=O)ccc1OC(C)C | -6.5 | 5.6 | -1.0 | -1.7 | -22.8 | 77.9* | -15.9%
CC1=NC(=O)C(N=Nc2cccc(C(=O)O)c2)N1c1ccccc1 (centres undefined) | . | . | -1.4 | -7.0 | 1.9 | 63.7* | 8.1%
COC(=O)c1cccc(NC(=O)NC(=O)c2ccccc2Cl)c1 | 29.6 | -2.1 | -25.4 | 22.9 | -5.1 | 85.6* | -13.2%
C[C@@H]1CN([C@H](C)CO)S(=O)(=O)c2ccc(C#CC3CC3)cc2O[C@@H]1CN(C)Cc1ccccc1F | . | 26.3 | . | . | . | 61.5* | -9.5%
O=C(C[C@@H]1C=C[C@H](NC(=O)c2cccc(F)c2)[C@@H](CO)O1)NCc1ccccc1 | -4.3 | 5.6 | . | . | . | 4.8 | .
O=C(O)c1ccc(N/N=C/c2ccc3nccnc3c2)cc1 | 119.5* | 96.4* | -15.3 | 79.9 | 21.3 | 84.4* | -4.1%
COc1ccc(NC(=O)Nc2ccc3c(c2)C(=O)N([C@H](C)CO)C[C@H](C)[C@@H](CN(C)Cc2ccc(C(F)(F)F)cc2)OCCCC[C@H](C)O3)cc1 | 49.8 | 19.5 | . | . | . | 13.0 | .
Cc1ccc(S(=O)(=O)N(C)C[C@H]2OCCCC[C@H](C)Oc3ccc(NS(=O)(=O)c4ccccc4)cc3C(=O)N([C@@H](C)CO)C[C@@H]2C)cc1 | 50.4 | -1.6 | . | . | . | -6.0 | .
NC(Cc1ccc(C(F)(F)F)cc1)c1csc(NC(=O)Nc2ccccc2Cc2ccccc2)n1 (centres undefined) | -6.7 | -0.2 | -92.4* | 83.7 | 92.1* | 55.7* | -8.9%
O=C(O)c1cccc(N/N=C/c2ccc(OC(F)(F)F)cc2)c1 | 20.1 | -9.2 | 4.4 | 28.8 | -3.8 | 73.7* | -7.7%
CCNC(=O)c1cccc(S(=O)(=O)N2CCCCCC2)c1 | -11.7 | 14.6 | 0.2 | 11.8 | -2.7 | 66.8* | -20.4%
CC(C)C(=O)Nc1ccc2c(c1)C(=O)N(C)[C@@H]1CC[C@H](CC(=O)NCC3CC3)O[C@H]1CO2 | -2.5 | -13.6 | . | . | . | -15.6 | .
O=c1c2ccccc2oc2ccc(C#CC3(O)CCCCC3)cc12 | -16.6 | 74.9* | -57.3* | 1.7 | -28.2 | 60.7* | -9.4%
C=C1C(=O)C=C[C@]2(C)C[C@@H]3OC(=O)[C@](C)(O)[C@H]3C[C@@H]12 | 67.2* | 34.9 | 24.0 | 44.9 | 5.1 | 65.3* | 14.9%
COc1ccc(S(=O)(=O)N2CC[C@@H]3[C@@H](CO)Nc4ccc(-c5ccc(C#N)cc5)cc4[C@@H]32)cc1 | 62.7* | -1.1 | . | . | . | 60.3* | -9.5%
CCNc1cc2c(cc1O)CCC1C2CCC2(C)C(O)CCC12 (centres undefined) | -6.8 | 6.5 | 1.5 | -0.7 | 27.4 | 19.0 | .
O=C(C[C@@H]1C=C[C@H](NC(=O)Nc2cc(F)ccc2F)[C@@H](CO)O1)NCc1ccc2c(c1)OCO2 | . | 18.9 | . | . | . | . | .
COc1ccc([Si](C)(C)[C@H]2[C@H](CCO)O[C@@]3(C(=O)N(c4ccccc4)c4ccccc43)[C@@H]2C)cc1 | 102.7* | . | . | . | . | 57.9* | 1.9%
Cc1cc(C)nc(Nc2nc(C(N)Cc3ccc(Cl)cc3)cs2)n1 (centres undefined) | -12.3 | 2.2 | -2.2 | 1.3 | 11.2 | -12.2 | .
C[C@@H]1CN([C@H](C)CO)S(=O)(=O)c2ccc(C#CC3CCCC3)cc2O[C@H]1CN(C)Cc1cncnc1 | 17.9 | -20.6 | . | . | . | 20.0 | .
C[C@@H]1CN([C@H](C)CO)C(=O)Cc2cc(NC(=O)Cc3cn(C)c4ccccc34)ccc2O[C@H]1CN(C)C(=O)Nc1ccc(F)cc1 | . | -2.9 | . | . | . | 1.4 | .
C[C@H]1CCCCO[C@H](CN(C)C(=O)Nc2ccc3c(c2)OCO3)[C@@H](C)CN([C@@H](C)CO)C(=O)c2cc(NC(=O)CCCN(C)C)ccc2O1 | -13.5 | 12.0 | . | . | . | 3.0 | .
Cc1c(CCOC(=O)CC23CC4CC(CC(C)(C4)C2)C3)sc[n+]1CC(=O)c1ccccc1 | -6.7 | 0.1 | -7.2 | 57.7 | 23.2 | 76.2* | -3.7%
SMILES | PAX8 inh HTS | LGR2 antag | KKLEB tox | Shn3 3UTR inh | CF NFkB inh | EWS-Fli inh | DNA binder FP
COc1ccc(CN(C)C[C@@H]2Oc3ccc(NC(=O)c4ccncc4)cc3C(=O)N([C@@H](C)CO)C[C@H]2C)cc1 | -11.0 | -12.3 | . | . | . | -2.4 | .
N=c1ccn2c(n1)O[C@H]1[C@H](O)[C@@H](CO)O[C@H]12 | 49.3 | 1.4 | -3.3 | 75.5 | 11.7 | 53.0* | -17.7%
O=C(NC1CCCC1)C(c1ccccc1)n1c(CSCCOc2ccccc2)nc2ccccc21 (centres undefined) | -11.2 | -48.1 | . | . | . | 60.4* | 2.4%
O=C(Nc1ccc(Br)c(C(F)(F)F)c1)c1ccccc1 | -39.0 | -26.3 | 12.3 | 14.2 | -6.6 | -3.1 | .
C[C@@H]1CCCCO[C@H](CN(C)Cc2ccc(C(=O)Nc3ccccc3N)cc2)[C@@H](C)CN([C@H](C)CO)C(=O)c2cc(NS(=O)(=O)c3ccc(F)cc3)ccc2O1 | 51.6 | -7.6 | . | . | . | 60.5* | -10.0%
O=C(Nc1ccc(Cl)cc1)N[C@@H]1CC[C@@H](CCn2cc(Cc3ccccc3)nn2)O[C@@H]1CO | -6.4 | -13.4 | . | . | . | 0.1 | .
OC[C@@H]1[C@@H](c2ccccc2)C2(CN(CCC(F)(F)F)C2)N1Cc1cccnc1 | 3.1 | -1.1 | . | . | . | -6.0 | .
O=C(Cc1nnc(NC(=O)c2ccccc2)s1)N/N=C/c1cccc(O)c1 | -22.6 | 3.5 | -0.3 | 1.2 | 10.4 | 0.5 | .
O=C(O)c1cccc(N/N=C/c2cccs2)c1 | 99.6* | 100.3* | 5.5 | 66.3 | -27.3 | 85.0* | -1.0%
Cc1ccc(S(=O)(=O)Nc2ccc3c(c2)C(=O)N([C@@H](C)CO)C[C@@H](C)[C@H](CN(C)Cc2ccc(C(F)(F)F)cc2)OCCCC[C@H](C)O3)cc1 | 106.2* | 31.3 | . | . | . | 68.6* | -21.3%
COc1ccc(C2c3cc4c(cc3OC(NNC(N)=O)C2C)OCO4)cc1 (centres undefined) | . | 6.3 | -6.9 | 2.9 | 2.4 | 50.4* | -8.8%
C[C@@H]1CN([C@@H](C)CO)C(=O)c2cc(NC(=O)NC3CCCCC3)ccc2O[C@H]1CN(C)S(C)(=O)=O | -1.7 | 11.3 | . | . | . | 6.1 | .
Cc1cc(C)cc(OCC(=O)OCC(=O)Nc2cc(S(=O)(=O)N3CCOCC3)ccc2C)c1 | -0.6 | 9.1 | 5.5 | 7.5 | -12.0 | 65.8* | -11.9%
C[C@@H]1CN([C@@H](C)CO)C(=O)c2cccc(NC(=O)c3ccc(-c4nccs4)cc3)c2O[C@H]1CN(C)S(=O)(=O)c1ccc(Cl)cc1 | -19.6 | 5.0 | . | . | . | -9.8 | .
Cc1ccc(S(=O)(=O)Nc2ccc3c(c2)C(=O)N([C@H](C)CO)C[C@@H](C)[C@H](CN(C)C(=O)NC(C)C)OCCCC[C@@H](C)O3)cc1 | -5.7 | 18.0 | . | . | . | -5.7 | .
